# Where two headings read alike, the source gives them in different places.
# What was measured:
# [1] = tested on: T1, TAK1; conditions: concentration: 1 μM, replicates: in singlicate; n = 1
# T1 construct: gene MAP3K7
# [2] = tested on: TAOK1; conditions: concentration: 1 μM, replicates: in singlicate; n = 1
# [3] = tested on: TAOK2; conditions: concentration: 1 μM, replicates: in singlicate; n = 1
# [4] = tested on: TAOK3; conditions: concentration: 1 μM, replicates: in singlicate; n = 1
# [5] = tested on: TBK1; conditions: concentration: 1 μM, replicates: in singlicate; n = 1
# [6] = tested on: TEC; conditions: concentration: 1 μM, replicates: in singlicate; n = 1
# [7] = tested on: TESK1; conditions: concentration: 1 μM, replicates: in singlicate; n = 1
# [8] = tested on: TGFBR1; conditions: n = 1
# [9] = tested on: TGFBR2; conditions: concentration: 1 μM, replicates: in singlicate; n = 1
# [10] = tested on: TIE1; conditions: concentration: 1 μM, replicates: in singlicate; n = 1
# [11] = tested on: T2, TIE2; conditions: concentration: 1 μM, replicates: in singlicate; n = 1
# T2 construct: gene TEK
# [12] = tested on: TLK1; conditions: concentration: 1 μM, replicates: in singlicate; n = 1
# [13] = tested on: TLK2; conditions: concentration: 1 μM, replicates: in singlicate; n = 1
# [14] = tested on: TNIK; conditions: concentration: 1 μM, replicates: in singlicate; n = 1
# [15] = tested on: TNK1; conditions: concentration: 1 μM, replicates: in singlicate; n = 1
# [16] = tested on: TNK2; conditions: concentration: 1 μM, replicates: in singlicate; n = 1
# [17] = tested on: TNNI3K; conditions: concentration: 1 μM, replicates: in singlicate; n = 1
# [18] = tested on: T3, TRKA; conditions: concentration: 1 μM, replicates: in singlicate; n = 1
# T3 construct: gene NTRK1
# [19] = tested on: TRKB; conditions: concentration: 1 μM, replicates: in singlicate; n = 1
# [20] = tested on: T4, TRKC; conditions: concentration: 1 μM, replicates: in singlicate; n = 1
# T4 construct: gene NTRK3
# [21] = concentration: 1 μM, replicates: in singlicate
# 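Also: KINOMEscan kinase panel screen.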
smiles,measurement,setting,value
C[C@@H]1CC[C@H](C(=O)NC2CCCCC2)CN1c1cc(-c2ccc3c(N)n[nH]c3c2)nc(N)n1 [GSK2291363],%Inh,[1],0%
same,%Inh,[2],0%
same,%Inh,[3],0%
same,%Inh,[4],0%
same,%Inh,[5],30%
same,%Inh,[6],9%
same,%Inh,[7],34%
same,%Inh,[8]; [21],16%
same,%Inh,[9],0%
same,%Inh,[10],15%
same,%Inh,[11],0%
same,%Inh,[12],5%
same,%Inh,[13],0%
same,%Inh,[14],8%
same,%Inh,[15],0%
same,%Inh,[16],18%
same,%Inh,[17],5%
same,%Inh,[18],9%
same,%Inh,[19],0%
same,%Inh,[20],0%
COc1cccc(C2=C(N(C)c3ccccc3)C(=O)NC2=O)c1 [SB-334865],%Inh,[1],0%
same,%Inh,[2],0%
same,%Inh,[3],0%
same,%Inh,[4],0%
same,%Inh,[5],3%
same,%Inh,[6],2%
same,%Inh,[7],24%
same,%Inh,[8]; [21],29%
same,%Inh,[9],10%
same,%Inh,[10],0%
same,%Inh,[11],0%
same,%Inh,[12],4%
same,%Inh,[13],4%
same,%Inh,[14],0%
same,%Inh,[15],0%
same,%Inh,[16],19%
same,%Inh,[17],11%
same,%Inh,[18],0%
same,%Inh,[19],0%
same,%Inh,[20],23%
CCn1c(-c2nonc2N)nc2ccccc21 [SB-693162/GW549034],%Inh,[1],33%
same,%Inh,[2],0%
same,%Inh,[3],0%
same,%Inh,[4],3%
same,%Inh,[5],34%
same,%Inh,[6],0%
same,%Inh,[7],14%
same,%Inh,[8]; [21],53%
same,%Inh,[9],0%
same,%Inh,[10],56%
same,%Inh,[11],0%
same,%Inh,[12],5%
same,%Inh,[13],0%
same,%Inh,[14],0%
same,%Inh,[15],0%
same,%Inh,[16],0%
same,%Inh,[17],0%
same,%Inh,[18],20%
same,%Inh,[19],43%
same,%Inh,[20],15%
Cc1nnc(-c2ccc(C)c(-c3ccc(C(=O)O)cc3)c2)o1 [GW608005],%Inh,[1],0%
same,%Inh,[2],0%
same,%Inh,[3],0%
same,%Inh,[4],2%
same,%Inh,[5],2%
same,%Inh,[6],0%
same,%Inh,[7],0%
same,%Inh,[8]; [21],0%
same,%Inh,[9],0%
same,%Inh,[10],15%
same,%Inh,[11],0%
same,%Inh,[12],0%
same,%Inh,[13],0%
same,%Inh,[14],0%
same,%Inh,[15],0%
same,%Inh,[16],0%
same,%Inh,[17],0%
same,%Inh,[18],0%
same,%Inh,[19],20%
same,%Inh,[20],0%
CCCNC(=O)Nc1ccc(Oc2ncnc3ccn(C)c23)cc1,%Inh,[1],22%
same,%Inh,[2],0%
same,%Inh,[3],0%
same,%Inh,[4],0%
same,%Inh,[5],13%
same,%Inh,[6],1%
same,%Inh,[7],0%
same,%Inh,[8]; [21],8%
same,%Inh,[9],0%
same,%Inh,[10],0%
same,%Inh,[11],7%
same,%Inh,[12],3%
same,%Inh,[13],0%
same,%Inh,[14],18%
same,%Inh,[15],0%
same,%Inh,[16],0%
same,%Inh,[17],0%
same,%Inh,[18],0%
same,%Inh,[19],0%
same,%Inh,[20],13%
COc1ccc(-c2cc3c(C)nc(N)nc3n([C@H]3CC[C@H](O)CC3)c2=O)cn1,%Inh,[1],21%
same,%Inh,[2],0%
same,%Inh,[3],0%
same,%Inh,[4],0%
same,%Inh,[5],90%
same,%Inh,[6],0%
same,%Inh,[7],7%
same,%Inh,[8]; [21],0%
same,%Inh,[9],6%
same,%Inh,[10],0%
same,%Inh,[11],0%
same,%Inh,[12],0%
same,%Inh,[13],0%
same,%Inh,[14],0%
same,%Inh,[15],0%
same,%Inh,[16],0%
same,%Inh,[17],0%
same,%Inh,[18],0%
same,%Inh,[19],0%
same,%Inh,[20],0%
Cc1cccc(-c2cc(-c3c[nH]nc3-c3ccccn3)ccn2)c1 [GW679395],%Inh,[1],0%
same,%Inh,[2],0%
same,%Inh,[3],0%
same,%Inh,[4],0%
same,%Inh,[5],12%
same,%Inh,[6],0%
same,%Inh,[7],9%
same,%Inh,[8]; 1 µM,57%
same,%Inh,[9],0%
same,%Inh,[10],0%
same,%Inh,[11],0%
same,%Inh,[12],0%
same,%Inh,[13],0%
same,%Inh,[14],59%
same,%Inh,[15],0%
same,%Inh,[16],4%
same,%Inh,[17],9%
same,%Inh,[18],0%
same,%Inh,[19],13%
same,%Inh,[20],20%
CCn1c(-c2ccoc2)nc2cnccc21 [SB-733887],%Inh,[1],91.4%
same,%Inh,[2],0%
same,%Inh,[3],0%
same,%Inh,[4],0%
same,%Inh,[5],12%
same,%Inh,[6],16%
same,%Inh,[7],29%
same,%Inh,[8]; [21],0%
same,%Inh,[9],0%
same,%Inh,[10],0%
same,%Inh,[11],7%
same,%Inh,[12],0%
same,%Inh,[13],0%
same,%Inh,[14],0%
same,%Inh,[15],0%
same,%Inh,[16],3%
same,%Inh,[17],11%
same,%Inh,[18],0%
same,%Inh,[19],41%
same,%Inh,[20],13%
Nc1ncnc2c1ncn2-c1cccc2ccccc12 [SKF-97184],%Inh,[1],3%
same,%Inh,[2],0%
same,%Inh,[3],9%
same,%Inh,[4],0%
same,%Inh,[5],30%
same,%Inh,[6],0%
same,%Inh,[7],0%
same,%Inh,[8]; [21],40%
same,%Inh,[9],11%
same,%Inh,[10],0%
same,%Inh,[11],0%
same,%Inh,[12],0%
same,%Inh,[13],18%
same,%Inh,[14],10%
same,%Inh,[15],0%
same,%Inh,[16],0%
same,%Inh,[17],0%
same,%Inh,[18],25%
same,%Inh,[19],0%
same,%Inh,[20],6%
CCC(=O)c1c(-c2ccccc2)c2cc(Cl)ccc2c(=O)n1Cc1cc(C(=O)NC2CC2)n(C)n1,%Inh,[1],3%
same,%Inh,[2],0%
same,%Inh,[3],0%
same,%Inh,[4],0%
same,%Inh,[5],0%
same,%Inh,[6],2%
same,%Inh,[7],23%
same,%Inh,[8]; [21],8%
same,%Inh,[9],0%
same,%Inh,[10],6%
same,%Inh,[11],0%
same,%Inh,[12],8%
same,%Inh,[13],0%
same,%Inh,[14],0%
same,%Inh,[15],0%
same,%Inh,[16],0%
same,%Inh,[17],0%
same,%Inh,[18],0%
same,%Inh,[19],0%
same,%Inh,[20],7%

# Source: publication PMC5540273 (PLoS ONE, 2017)
